# Only some compounds are listed: those with a hit (about 1.8% of all), similar ones and a draw of the others.
# GSTO1 counter – inhibitors of recombinant GSTO1, primary screen, counter-screen for RBBP9 inhibitor project, biochemical, fluorescence polarization | inhibition, % at 5.96 µM | AID 1974, 2009 | 1.1% of 300,000 active | activity-based probe fluorescence polarization;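 active = inhibition above the campaign mean inhibition plus 3 SD, cut at about 35% in these data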;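 note: 0% = GSTO1-1 with DMSO and 100% = wells lacking GSTO1-1 enzyme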
# PME-1 primary – PME-1 inhibitors via competitive probe labeling, primary screen, biochemical, fluorescence polarization, FP-Rh probe, HTS | Protein phosphatase methylesterase 1 (Homo sapiens), Q9Y570 | recombinant PME-1 | inhibition, % at 5.9 µM | 0.53% of 320,000 active | AID 2130, 2009;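 active = inhibition above the campaign mean of all compounds plus 3 SD, cut at about 26% in these data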;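 note: competitive labeling of PME-1 active site by serine hydrolase directed probe; 0% = PME-1 with DMSO and 100% = wells lacking PME-1 enzyme; inhibitors block probe labeling so polarization falls and inhibition rises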
# LYPLA2 counter – LYPLA2 inhibitors, primary screen, counter-screen for PME1 inhibitor project, biochemical, fluorescence polarization, FP-Rh probe ABPP; Acyl-protein thioesterase 2 (Homo sapiens), O95372; recombinant LYPLA2; inhibition, % at 5.9 µM; 0.38% of 320,000 active;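 active = inhibition above the screen-wide mean plus 3 SD, limit set per campaign, cut at about 26% in these data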;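 note: 0% = LYPLA2 with DMSO and 100% = wells lacking LYPLA2 enzyme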
# Target sequence (O95372 whole entry, looked up): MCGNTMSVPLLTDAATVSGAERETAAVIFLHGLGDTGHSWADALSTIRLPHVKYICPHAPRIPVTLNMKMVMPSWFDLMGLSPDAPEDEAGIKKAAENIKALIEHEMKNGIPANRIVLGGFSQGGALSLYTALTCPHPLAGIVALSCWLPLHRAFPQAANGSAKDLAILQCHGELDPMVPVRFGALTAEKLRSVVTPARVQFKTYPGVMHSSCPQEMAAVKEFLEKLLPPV
# LYPLA1 inh – LYPLA1 inhibitors, primary screen, counter-screen for PME1 inhibitor project, biochemical, fluorescence polarization, FP-Rh probe ABPP. inhibition, % at 5.9 µM. recombinant LYPLA1. 0.16% of 320,000 active;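 active = inhibition above the mean of all tested compounds plus 3 SD, set per campaign, cut at about 14% in these data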;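 note: inhibitors block serine hydrolase probe labeling of LYPLA1 so polarization falls; 0% = enzyme with DMSO and 100% = wells lacking LYPLA1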
# Target sequence (O75608 whole entry, looked up): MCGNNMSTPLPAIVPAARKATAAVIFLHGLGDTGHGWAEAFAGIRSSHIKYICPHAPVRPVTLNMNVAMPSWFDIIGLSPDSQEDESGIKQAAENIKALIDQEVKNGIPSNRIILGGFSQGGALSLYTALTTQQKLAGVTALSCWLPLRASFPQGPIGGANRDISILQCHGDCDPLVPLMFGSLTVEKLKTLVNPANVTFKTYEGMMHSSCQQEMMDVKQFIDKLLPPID
# PAD4 inh – human PAD4 inhibitors, primary screen, biochemical, fluorescence polarization, 1536-well format; recombinant PAD4, RCA probe fluorescence polarization; inhibition, % at 6.36 µM; 0.41% of 330,000 active; AID 485272, 2010;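 active = percent inhibition above a cutoff equal to the mean of all tested compounds plus 3 SD, cut at about 15% in these data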;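 note: 0% = PAD4 with RCA probe and DMSO and 100% = probe without PAD4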
# Fam108B counter – mouse Fam108B serine hydrolase inhibitors, primary screen, counter-screen for RBBP9 inhibitor project, biochemical, fluorescence polarization; recombinant Fam108B, FP-Rh probe fluorescence polarization; inhibition, % at 9.51 µM; 0.33% of 300,000 active; AID 1947, 2009;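 active = inhibition above the screen mean inhibition plus 3 SD, computed separately per campaign, cut at about 18% in these data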;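 note: inhibitors lower polarization as less probe binds the enzyme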
# GSTO1 inh conf – GSTO1 inhibitor hit confirmation, counter-screen for RBBP9 inhibitor project, biochemical, fluorescence polarization, triplicate; shares compounds with GSTO1 counter; recombinant GSTO1, probe fluorescence polarization; inhibition, % at 5.96 µM; 54% of 2,400 active; AID 2176, 2009;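 active = inhibition above the primary screen's cutoff, its mean inhibition plus 3 SD, cut at about 35% in these data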;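 note: loss of polarization as inhibitors block binding of rhodamine sulfonate ester activity probe; 0% = GSTO1 with DMSO and 100% = wells lacking GSTO1 enzyme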
# LYPLA1 confirm – LYPLA1 inhibitors, retest, confirmation, counter-screen for PME1 inhibitor project, biochemical, fluorescence polarization, FP-Rh probe ABPP; recombinant LYPLA1; shares compounds with LYPLA1 inh; 69% of 480 active; inhibition, % at 5.9 µM; AID 2233, 2010;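 active = mean inhibition across replicates above the hit cutoff set in the primary screen, cut at about 15% in these data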;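 note: loss of FP-Rh probe labeling of LYPLA1 seen as lower polarization; 0% = LYPLA1 with DMSO and 100% = wells lacking LYPLA1 enzyme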
# LYPLA2 conf – LYPLA2 inhibitors, retest, confirmation, counter-screen for PME1 inhibitor project, biochemical, fluorescence polarization, FP-Rh probe ABPP | 72% of 1,100 active | inhibition, % at 5.9 µM | recombinant LYPLA2 | shares compounds with LYPLA2 counter;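 active = mean inhibition across replicates above the hit cutoff set in the primary screen, cut at about 26% in these data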;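 note: blocked labeling of the enzyme by serine hydrolase FP-Rh probe lowers polarization; 0% = enzyme with DMSO and 100% = wells lacking LYPLA2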
# PAD4 FP conf – human PAD4 inhibitors, confirmation, biochemical, fluorescence polarization; recombinant PAD4, RCA probe fluorescence polarization; shares compounds with PAD4 inh; inhibition, % at 6.36 µM; 28% of 1,200 active;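 active = mean inhibition across replicates above the hit cutoff set by the earlier primary screen, cut at about 15% in these data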;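 note: inhibitors block active-site labeling by the probe so polarization falls; 0% = PAD4 with probe and DMSO and 100% = probe without PAD4 enzyme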
# Starred values were filed as active, the others as inactive; · = not tested or not shown; ! = a repeat was not active.
SMILES,GSTO1 counter,PME-1 primary,LYPLA2 counter,LYPLA1 inh,PAD4 inh,Fam108B counter,GSTO1 inh conf,PAD4 FP conf,others
CCCC/C(C)=C/[C@@H](NP(=O)(c1ccccc1)c1ccccc1)c1ccccc1,12.1,3.0,0.4,-3.8,-4.7,1.4,·,·,
C#C[C@]1(O)CC[C@H]2[C@@H]3CCC4=Cc5nc6nc7ccccc7n6cc5C[C@]4(C)[C@H]3CC[C@@]21C,-8.4,-19.0,-1.9,-6.7,18.5*,-18.6,·,8.9,
CCN(CC)C(=O)c1ccc(NC(=O)CCCSc2ccccc2)cc1,1.2,-7.5,8.3,-1.6,-4.0,-0.3,·,·,
O=c1c2ccccc2[se]n1-c1ccccc1,-20.0,1.6,-2.0,-0.9,74.8*,-4.9,·,79.7*,
Cc1ccc(OC(F)F)c(N2C(=O)C3C4CCC(O4)C3C2=O)c1 (configuration not stated),·,7.0,-1.3,-1.3,-11.4,·,·,·,
c1ccc(OCC2CO2)cc1 (configuration not stated),·,-3.2,1.8,-4.7,-3.0,·,·,·,
COCCOC(=O)c1c(N)n(Cc2ccc(OC)cc2)c2nc3ccccc3nc12,32.4,1.8,-3.7,-4.0,-9.0,-5.9,·,·,
O=C(COc1ccccc1)N1CCN(CCN2C(=O)c3cccc4cccc(c34)C2=O)CC1,11.3,-0.6,15.6,3.3,-2.9,1.1,·,·,
COCCCNC(=O)c1c(NC(=O)c2ccco2)n(Cc2ccccc2)c2nc3ccccc3nc12,13.2,-11.1,3.2,-1.9,-8.2,1.1,·,·,
CC1=NN(c2ccccc2)C(=O)C1/C=C1\C(=O)NC(=O)N(c2cc(C)cc(C)c2)C1=O (configuration not stated),36.1*,-5.1,1.1,0.1,25.6*,0.2,·,3.0,
O=c1cc(C2CCNCC2)[nH][nH]1,19.2,-8.4,7.2,3.3,36.9*,1.6,·,-1.2,
O=C(COc1ccc2ccccc2c1)N1CCN(CC2CC3C=CC2C3)CC1 (configuration not stated),-8.5,1.1,26.0*,19.8*,0.8,0.6,·,·,LYPLA1 confirm=33.5*;LYPLA2 conf=25.0
O=C(COc1ccc(Br)cc1)N1CCN(Cc2ccc3c(c2)OCO3)CC1,-1.7,0.6,32.2*,6.1,4.6,-0.6,·,·,LYPLA2 conf=24.6
Oc1c(Br)cc(Br)cc1Br,·,5.1,0.6,0.8,0.2,·,·,·,
COC(=O)C1=C(c2cc3ccccc3o2)C[C@@H]2CC[C@H]1N2C(=O)N1CCC(O)CC1,0.3,2.3,1.4,-0.3,-0.4,2.2,·,·,
CCN(CC)c1ccc(N=Cc2c(O)n(-c3cc(OC)ccc3OC)c(=O)[nH]c2=O)cc1,17.3,10.8,3.4,4.5,17.9*,1.5,·,2.2,
CC(C)n1c(O)c(C=NCc2cccnc2)c(=O)[nH]c1=S,-0.1,2.4,4.2,1.6,-2.9,0.9,·,·,
CC[C@@H](CO)NC(=O)[C@@H]1C=C2c3cccc4c3c(cn4C)C[C@H]2N(C)C1,47.8*!,5.1,9.9,6.4,22.3*!,3.2,11.8,1.4,

# Screening data from PubChem.
